Screens: PubChem, National Center for Advancing Translational Sciences (NCATS)
A selection: hits, their analogues and other compounds. The true share with any hit is near 19%.
CHX counter – affects cycloheximide protein synthesis inhibition readout, counter-screen; max response, %; cell reporter, cycloheximide protein synthesis inhibition counterscreen; 12% of 300,000 active; in the data active = max response mostly above about 13%, no sharp cut-off; inactive = mostly below about 14%; note: read at 38.3 µM for the half of the compounds with a filed dose
SARS PLP yeast – SARS-CoV PLP inhibition in yeast. S. cerevisiae expressing SARS-CoV PLpro, growth rescue. Potency, µM (titrated, usually from 32.9 µM), usual class: activators. 0.19% of 330,000 active; calls by dose curve; note: nearly all actives have a fitted effect of over 55% in size
Shiga inhibitor – inhibitors of Shiga toxin in Vero cells; 9.2% of 290,000 active; Vero cells, Shiga toxin protein synthesis inhibition reporter; inhibition, % at 38.7 µM; in the data active = inhibition mostly above about 28%, no sharp cut-off; inactive = mostly below about 43%
Pf growth 96h – P. falciparum growth inhibition at 96 hour, primary screen for plastid delayed-death inhibitors; P. falciparum luciferase reporter growth, 96 h; Potency, µM (doses to about 28.7 µM), actives largely listed as inhibitors; 6.9% of 320,000 active
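Erythrocytes infected with luciferase-expressing P. falciparum were dispensed at 2% hematocrit and 0.05% parasitemia (final), then incubated with compounds 96 hours at 37 C in 5% CO2. Luminescence after detection reagent addition reported growth.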
AMA1 RON2 block – inhibitors of Plasmodium falciparum AMA1-RON2 interaction | AlphaScreen AMA1-biotinylated RON2 peptide binding | 0.2% of 360,000 active | AID 720542 | Potency, µM (series often up to 58.2 µM), actives largely listed as inhibitors; note: nearly all actives have a fitted effect of over 45% in size
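AMA1 (3D7) with his tag at 25 nM final met compounds first, then biotinylated RON2 peptide at 25 nM; detection used donor plus acceptor beads, 10 µg/mL apiece, read by AlphaScreen after 30 min at room temperature.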
Pf growth 48h – P. falciparum growth inhibition at 48 hours (one generation); P. falciparum luciferase growth in erythrocytes, 48 h; Potency, µM (doses to about 28.7 µM), hits mostly inhibitors; 5.9% of 310,000 active
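In quantitative HTS format, infected erythrocytes bearing luciferase-reporter parasites were treated for a single generation at 37 C. Luminescence after adding detection reagent served as the growth measure.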
Of the large screens only hits and unclear results are named; the others gave an inactive call. Unless noted, calls come from the whole dose curve; as a rule, active = well fitted curve in the direction sought with a large enough effect; inconclusive = small, poorly fitted or top-dose-only effect, or another doubt; inactive = no such curve, though single readings can be large; an effect the other way counts as inactive or inconclusive.

COc1ccc(OCc2cccc(C(=O)Nc3ccc(CN4CCCCC4)cc3)c2)cc1	CHX counter 126.7, Shiga inhibitor active, Pf growth 96h inconclusive, AMA1 RON2 block inconclusive, Pf growth 48h inconclusive
COc1ccc(N2CC(C)Cn3c2nc2c3c(=O)n(Cc3ccccc3)c(=O)n2C)c(OC)c1 (centres undefined)	Pf growth 96h 8.3µM, Pf growth 48h inconclusive
Fc1cccc(Cc2noc(CN3CCC(c4ccncc4)CC3)n2)c1	none
COc1ccc(C(CNC(=O)c2cncc(Br)c2)N(C)C)cc1 (centres undefined)	Pf growth 96h inconclusive
O=C(CN1C(=O)C2CC=CCC2C1=O)Nc1ccccc1N1CCCC1 (centres undefined)	none (no result: CHX counter, Shiga inhibitor)
Cc1ccc(C(=O)Nc2nc(=O)n(C)s2)cc1	CHX counter 36, Shiga inhibitor 73
COC(=O)c1cc(-c2c(-c3ccc4c(c3)OCO4)noc2-c2ccsc2)cc([N+](=O)[O-])c1	CHX counter 25, Pf growth 96h inconclusive
CN(Cc1ccccc1)C(=O)COC(=O)CCN1C(=O)C2CC=CCC2C1=O (centres undefined)	none (no result: CHX counter, Shiga inhibitor)
CCN(CC)S(=O)(=O)c1cccc(C(=O)NC(C(=O)Nc2nnc(C3CC3)s2)C(C)C)c1 (centres undefined)	Pf growth 96h 8.3µM, Pf growth 48h inconclusive
C[C@H](NS(=O)(=O)c1ccc(Cl)cc1)C(=O)OCC(=O)NC(=O)Nc1ccc2c(c1)OCCO2	CHX counter 101, Shiga inhibitor 127
CCC(CC)CN1CCC(CN2C(=S)NC[C@@H]2CC(C)C)CC1	none (no result: CHX counter, SARS PLP yeast, Shiga inhibitor, Pf growth 96h, Pf growth 48h)
Cc1cc(=O)oc2cc(NC(=O)CCC(=O)O)ccc12	none
C=CCn1c(C(C)C)nc2ccccc21	none
O=C(Nc1ccccc1)Nc1csc2ccccc12	CHX counter 50.8, Shiga inhibitor 147.9, Pf growth 96h inconclusive, Pf growth 48h inconclusive
COc1ccc(C(=O)C2CCCN(C(=O)c3cc(C)nc(C)n3)C2)cc1OC (centres undefined)	Shiga inhibitor 50
O=C(Nc1nncs1)c1cc2c(s1)CCC2	CHX counter 20.9, Shiga inhibitor 30.0
Cc1ccn2cc(-c3cccc([N+](=O)[O-])c3)nc2c1	CHX counter 30.3
CCC(C)NC(=O)CC1Oc2ccc(Cl)cc2NC1=O (centres undefined)	Pf growth 96h 10µM (no result: Pf growth 48h)
COc1ccccc1C(=O)Nc1onc(C)c1C#N	none
Cc1ccn2c(NCc3ccccc3)c(-c3cccs3)nc2c1	CHX counter 30, Shiga inhibitor 55, Pf growth 48h inconclusive
S=C1N(c2ccccc2)C(c2ccc(Br)cc2)N2CCCN12 (centres undefined)	Pf growth 96h inconclusive, Pf growth 48h inconclusive
Cc1ccc(CSc2ncnc3c2cnn3-c2ccccc2)cc1	none
Cc1cc(CNC(=O)COC(=O)Cn2[nH]c(=O)c3ccccc3c2=O)cc(C)c1O	Pf growth 48h inconclusive (no result: CHX counter, Shiga inhibitor)
O=C(O)c1cccc(OS(=O)(=O)c2cc(Br)ccc2Br)c1	none (no result: CHX counter, Shiga inhibitor)
Cc1nn2c(=O)cc(CSCC(=O)Nc3ccccc3Cl)nc2s1	Pf growth 96h 11.7µM
CCC(C)NS(=O)(=O)c1ccc(NC(=O)C2CCN(C(=O)c3ccco3)CC2)cc1 (centres undefined)	none
O=C(NC(=S)NCc1ccccc1)C1CC1	none
CC(Cl)C(=O)NC(=O)NC12CC3CC(CC(C3)C1)C2 (centres undefined)	Pf growth 96h 13.1µM, Pf growth 48h inconclusive
CSCCC(C(=O)Nc1c(C)cccc1C)N1CCC(Cc2ccccc2)CC1 (centres undefined)	none (no result: CHX counter, SARS PLP yeast, Shiga inhibitor, Pf growth 96h, Pf growth 48h)
CC(C)CC(N)c1csc(Nc2ccc(C(F)(F)F)cn2)n1 (centres undefined)	none (no result: CHX counter, SARS PLP yeast, Shiga inhibitor, Pf growth 96h, Pf growth 48h)
CCCCN1C[C@H](COC(=O)CCC)Oc2cccc(F)c2S1(=O)=O	none (no result: CHX counter, SARS PLP yeast, Shiga inhibitor, Pf growth 96h, Pf growth 48h)
CCOC(=O)N1CCC(N2C(=O)c3ccccc3C2Nc2ccccc2)CC1 (centres undefined)	Pf growth 96h inconclusive (no result: Pf growth 48h)
CS(=O)(=O)Nc1cccc(C2=NN(S(C)(=O)=O)C(c3ccccc3)C2)c1 (centres undefined)	none
Cc1ccc(C(=O)Nc2nnc(C)s2)cc1	CHX counter 27, Shiga inhibitor 64
Cn1sc(NC(=O)c2ccc(Cl)cc2)nc1=O	CHX counter 14
CC(=O)Nc1ccc(-c2ccc3nnc(C)n3n2)cc1	Pf growth 96h inconclusive, AMA1 RON2 block inconclusive
Cc1nc(SCc2cccc(F)c2)c2oc3ccccc3c2n1	Pf growth 96h inconclusive, Pf growth 48h 10.4µM
CCCCNc1nccnc1-c1cccc(C=O)c1	none (no result: CHX counter, SARS PLP yeast, Shiga inhibitor, Pf growth 96h, Pf growth 48h)
O=C(Nc1nccs1)c1c(O)c2c([nH]c1=O)CCCC2	CHX counter 13
CC1(OC(=O)C2CCCC2)C(=O)C=C2C=C(c3ccsc3)N(C3CCCCC3)C=C2C1=O (centres undefined)	Pf growth 96h inconclusive, Pf growth 48h 12µM
O=C(COC(=O)C1COc2ccccc2O1)Nc1cccc(F)c1 (centres undefined)	none (no result: CHX counter, Shiga inhibitor)
Cn1nnc2cc(NC(=O)Nc3ccccc3F)ccc21	none (no result: CHX counter, SARS PLP yeast, Shiga inhibitor, Pf growth 96h, Pf growth 48h)
Clc1cncc(Cl)c1NNc1c2ccccc2nc2ccccc12	Pf growth 48h 2.94µM
COc1ccc(N(CC(=O)N2CCN(C)CC2)S(=O)(=O)c2cc(C)ccc2OC)cc1Cl	Pf growth 96h 8.3µM
CCN(CC)S(=O)(=O)c1ccc2[nH]cc(C(=O)NCCCN3CCCCC3)c(=O)c2c1	Pf growth 96h inconclusive, Pf growth 48h inconclusive
CN(N)c1nc(-c2ccccc2)cc(-c2ccccc2)n1	none
Cc1ccc(C)c2[nH]c(=O)c(C(c3nnnn3C(C)(C)C)N3CC=C(c4ccc(F)cc4)CC3)cc12 (centres undefined)	Pf growth 96h inconclusive, Pf growth 48h 2.08µM
CCc1noc(C)c1C(=O)Nc1nc2c(C)cccc2s1	none (no result: CHX counter, Shiga inhibitor)
COc1ccccc1OCCn1cc(C(=O)c2ccco2)c2ccccc21	Pf growth 96h inconclusive, Pf growth 48h 11.7µM
Cn1cccc1-c1cc(C(=O)N/N=C/c2ccc(Cl)cc2)[nH]n1	none
COc1ccc(C(=O)NC2CC2)cc1OC1CCN(Cc2cc(C)c(C)cc2C)CC1	Pf growth 96h inconclusive, Pf growth 48h inconclusive
COc1ccc(C2c3c(-c4ccccc4O)n[nH]c3C(=O)N2Cc2ccco2)cc1 (centres undefined)	Pf growth 96h 9.28µM, Pf growth 48h inconclusive
COC(=O)CSc1nnc(SCc2ccc(Cl)cc2)s1	none (no result: Pf growth 48h)
C/C(=N\Nc1ccc([N+](=O)[O-])cc1)c1ccc(N)cc1	CHX counter 34, Shiga inhibitor 68, Pf growth 48h inconclusive
C(=N\Nc1nc(Nc2ccccc2)nc(N2CCOCC2)n1)/c1c[nH]c2ccccc12	CHX counter 21, Pf growth 96h inconclusive, Pf growth 48h inconclusive
O=C(NCCN1CCCCC1)Nc1cccc(Cl)c1Cl	Pf growth 96h 13µM
COc1ccc(Nc2cc(Nc3ccc(OC)cc3)ncn2)cc1	none
CCC(=O)n1nc(-c2ccccc2)nc1NCc1ccccc1	CHX counter 23.2, Shiga inhibitor 70.7
